# In PubChem BioAssay (NCI):
# Values joined by “and” are separate entries in the source; they are usually repeats but may differ in a detail not shown here. Equal entries are not always repeated. This is part of a sample that, as a whole, favours compounds with a hit. Of some 83,000 tested, about 20% had one in any assay.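 Cell lines were cultured in 96-well plates, exposed to a single compound concentration, and assessed for percent growth 48 hours later.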 Active and inactive are the calls of the source. Where a SMILES comes first, the peptide text is derived from it. [ ]: non-standard residue; d: D form. ξ: configuration not given here. ξV = CC(C)C(N)C(=O)O
# Test system: OVCAR-5 ovarian
# Test: NCI-60 one-dose screen, 48 h (100 = growth as untreated, 0 = no growth, -100 = all killed)
# Details: 0.0025 µM
# Experimental: Growth inhibition of the OVCAR-5 human tumor cell line is measured as a screen for anti-cancer activity. Cells are grown in 96 well plates and exposed to the test compound for 48 hours. Compounds are tested at a single concentration, which is 10^-5 M for most compounds. The reported endpoint is percent growth (GI% or GIPRCNT), where numbers from 0 - 100% represent growth inhibition, and numbers from -100% - 0 represent cell death. For example, a value of 40 represents 60% growth inhibition. A value of 0 means no net growth occurred over the course of the experiment. A value of -40 indicates 40% of cells at the beginning of the experiment died by the end of the experiment. A value of -100 means all cells are dead at the end of the experiment.
# NCI-60 Human Tumor Cell Lines Screen was performed using the standard one-dose NCI protocol, which is described in more detail at https://dtp.cancer.gov/discovery_development/nci-60/default.htm.
# Compounds with GIPRCNT values below 10 were considered active. Activity score was based on GIPRCNT using the following formula: […]
# Score is 0 for GIPRCNT values of 100 or above, 50 for GIPRCNT values of 0, and 100 for GIPRCNT values of -100.
row,Structure (SMILES),growth
1,COc1cccc2c1C(=O)c1c(O)c3c(c(O)c1C2=O)C[C@@](O)(C(=O)CO)C[C@@H]3OC1CC(N)C(O)C(C)O1 (stereo not given in full),102% (inactive)

# Same assay, conditions: 1 µM
row,Structure (SMILES),growth
1,COc1cccc2c1C(=O)c1c(O)c3c(c(O)c1C2=O)C[C@@](O)(C(=O)CO)C[C@@H]3OC1CC(N)C(O)C(C)O1 (stereo not given in full),84.4% (inactive)

# Same assay, conditions: 2.5 µM
row,Structure (SMILES),growth
1,COc1cccc2c1C(=O)c1c(O)c3c(c(O)c1C2=O)C[C@@](O)(C(=O)CO)C[C@@H]3OC1CC(N)C(O)C(C)O1 (stereo not given in full),120% (inactive)

# Same assay, conditions: 10 µM
row,Structure (SMILES),growth
1,CCCC1CCC(=C2C(=O)CCC2=O)O1 (stereo not given),96.8% (inactive) and 97% (inactive)
2,Cc1cc(O)c(C(C)C)cc1Cl,105% (inactive)
3,O=C(O)COc1ccc(OCC(=O)O)cc1,11% (inactive)
4,COc1cccc2c1C(=O)c1c(O)c3c(c(O)c1C2=O)C[C@@](O)(C(=O)CO)C[C@@H]3OC1CC(N)C(O)C(C)O1 (stereo not given in full),-59.3% (active)
5,C[n+]1c2cc(N)ccc2cc2ccc(N)cc21,-5.86% (active) and 16.3% (inactive) and -3.49% (active)
6,CC(=O)OCC(OC(C)=O)C(OC(C)=O)C(OC(C)=O)C(OC(C)=O)C(/C=N/Nc1ccccc1)=N/Nc1ccccc1 (stereo not given),96.4% (inactive)
7,CCCCCC(C)c1ccc(O)c(C)c1 (stereo not given),102% (inactive)
8,CCO/C=C1\SC(=S)N(c2cccc(O)c2)C1=O,97.8% (inactive)
9,Cc1nc(N=C(N)N)nc2ccc3ccccc3c12,26.8% (inactive)
10,CO[C@H](C(=O)[C@@H](O)[C@@H](C)O)[C@@H]1Cc2cc3cc(OC4CC(OC5CC(O)C(O)C(C)O5)C(O)C(C)O4)c(C)c(O)c3c(O)c2C(=O)[C@H]1OC1CC(OC2CC(OC3CC(C)(O)C(O)C(C)O3)C(O)C(C)O2)C(O)C(C)O1 (stereo not given in full),-54.9% (active)
11,O=C1NC(=O)c2cc([N+](=O)[O-])ccc21,101% (inactive)
12,CC[N+](CC)=c1ccc2nc3c(cc(N)c4ccccc43)oc-2c1,-81.7% (active)
13,CCCCCCCCCCCC[N+](C)(C)Cc1ccccc1,55.6% (inactive)
14,CC(=O)Nc1cc(C)ccc1C,102% (inactive)
15,Clc1cc(Cl)c(Cl)nn1,115% (inactive)
16,CSC1SCC2C(=O)N(C)C(C(C)C)C(=O)OCC(NC(=O)c3cnc4ccccc4n3)C(=O)NC(C)C(=O)N(C)C1C(=O)N(C)C(C(C)C)C(=O)OCC(NC(=O)c1cnc3ccccc3n1)C(=O)NC(C)C(=O)N2C (stereo not given),2.94% (active)
17,OCC1OC(n2cnc3c(=S)nc[nH]c32)C(O)C1O (stereo not given),57% (inactive) and 85.1% (inactive)
18,COc1cccc2c1C(=O)c1c(O)c3c(c(O)c1C2=O)C[C@@](O)(C(C)=O)C[C@@H]3OC1CC(N)C(O)C(C)O1 (stereo not given in full),-12.3% (active)

row,Structure (SMILES),growth
1,O=C(Nc1ccc(C(=O)O)c(O)c1)c1ccccc1,93.8% (inactive) and 100% (inactive)
2,O=c1ccn(C2CC(O)C(COC(c3ccccc3)(c3ccccc3)c3ccccc3)O2)c(=O)[nH]1 (stereo not given),101% (inactive)
3,CS(=O)(=O)OC1CC(n2ccc(=O)[nH]c2=O)OC1COC(c1ccccc1)(c1ccccc1)c1ccccc1 (stereo not given),98% (inactive)
4,O=C1C=CC(=CC=C2C=CN(CCCCCCCCCCCO)C=C2)C=C1,55.4% (inactive)
5,O=[N+]([O-])C1=C(c2ccccc2)SC=C(c2ccccc2)S1,113% (inactive)
6,CC(C)C(NC(=O)CN)C(=O)O (stereo not given) (H-Gly-[ξV]-OH),103% (inactive) and 99.9% (inactive)
7,CCCCCCCCCCSC(=N)N,77.4% (inactive)
8,N=S(c1ccccc1[N+](=O)[O-])c1ccccc1[N+](=O)[O-],69.6% (inactive)
9,CC1=CC(C)=Nc2ccc(Cl)cc2N1,112% (inactive)
10,OCC(O)C(O)C(O)C(/C=N/Nc1ccccc1)=N/Nc1ccccc1 (stereo not given),82.3% (inactive)
11,NC1=C(Cl)C(=O)c2ccccc2C1=O,111% (inactive)
12,NNc1ccc2ccccc2c1,92.3% (inactive) and 93% (inactive)
13,O=C(/C=C/c1ccccn1)c1ccccc1,81% (inactive)
14,COC1OCC(O)C(O)C1O (stereo not given),110% (inactive)
15,COC(=O)C1C(O)C(C)C(O)C(C)C=C(C)C2=C3C(=C(C)C(=O)c4c(O)c(c(C)c(OC(C)=O)c43)NC(=O)C(C)=C/C=C\C(C)C(O)C(C)C1O)OCO2 (stereo not given),104% (inactive)
16,O=C1C=C(O)c2ccccc2C1=O.[Ag],115% (inactive)
17,COC(=O)C1=COC(C)C2C[n+]3ccc4c([nH]c5ccccc54)c3CC12 (stereo not given),105% (inactive) and 94.7% (inactive)
18,Oc1ccc(N=Nc2ccccn2)c(O)c1,53.8% (inactive)

# Same assay, conditions: 100 µM
row,Structure (SMILES),growth
1,O=c1ccn(C2CC(O)C(COC(c3ccccc3)(c3ccccc3)c3ccccc3)O2)c(=O)[nH]1 (stereo not given),73.7% (inactive)
